Screens from PubChem.
hcGAS inh – inhibitors of human cGAS; AID 1259398; 290,000 compounds, 0.081% hits; inhibition, % at 12.5 µM; Q8N884; recombinant h-cGAS, ATP depletion, Kinase-Glo luminescence;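 further: 0% = vehicle reaction and 100% = reaction without DNA for no activity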
Target sequence (Q8N884 whole entry, looked up): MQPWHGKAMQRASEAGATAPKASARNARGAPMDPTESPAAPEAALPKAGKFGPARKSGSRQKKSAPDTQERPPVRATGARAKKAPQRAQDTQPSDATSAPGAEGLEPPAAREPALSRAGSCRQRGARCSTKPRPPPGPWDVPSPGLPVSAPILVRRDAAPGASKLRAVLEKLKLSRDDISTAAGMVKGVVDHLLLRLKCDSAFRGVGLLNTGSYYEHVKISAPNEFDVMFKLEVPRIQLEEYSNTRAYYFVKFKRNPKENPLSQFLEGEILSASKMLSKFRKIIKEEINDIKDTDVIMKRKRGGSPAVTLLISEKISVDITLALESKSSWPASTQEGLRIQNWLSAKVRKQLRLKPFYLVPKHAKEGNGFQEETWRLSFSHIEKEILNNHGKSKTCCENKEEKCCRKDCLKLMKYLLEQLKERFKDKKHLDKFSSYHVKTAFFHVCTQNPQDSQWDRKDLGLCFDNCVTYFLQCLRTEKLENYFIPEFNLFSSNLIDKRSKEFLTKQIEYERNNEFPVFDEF
NPYLR7 agonist – mosquito NPYLR7 agonism; HEK293T NPYLR7/Galpha15, GCaMP6s calcium fluorescence; activation, % at 10 µM; 270,000 compounds, 0.15% hits; in the data active means activation above about 40%;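 further: 0% = vehicle and 100% = reference agonist at the receptor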
mcGAS inh – mouse cGAS inhibition by luminescence; Q8C6L5; recombinant cGAS, Kinase-Glo ATP depletion luminescence; inhibition, % at 12.5 µM; 160,000 compounds, 0.15% hits;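 further: 0% = negative control wells and 100% = reference inhibitor with no enzyme activity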
Starred values were filed as active, the others as inactive; / = no result shown; ! = not confirmed by another sample. A selection: hits, their analogues and other compounds. The true share with any hit is near 0.3%. Unless noted, no stated cut-off is given here; in the data, active means inhibition above about 40%; inactive means the rest.

SMILES | hcGAS inh | NPYLR7 agonist | mcGAS inh
O=[N+]([O-])c1ccccc1-n1nc2c3nonc3ccc2[n+]1[O-] | -5 | 1 | -6
COc1cc(OC)cc(C(=O)N2CCN(C(C(=O)Nc3ccc(NC(C)=O)cc3)C3CCCC3)CC2)c1 (stereo unspecified) | -6 | 60* | -5
CC(C)Nc1ccc(NS(=O)(=O)NCc2ccccc2)cn1 | -8 | 63* | /
CSC(=S)N/N=C(/c1ccccc1)c1ccccn1 | 64* | -1 | 6
COc1ccc(-c2cc3ccc4c(c3oc2=O)CN(Cc2cccnc2)CO4)c(OC)c1 | 1 | -3 | 0
COc1cc(C=NN2C(=O)CSC2=S)cc(Br)c1O | -10 | 20 | -2
Cn1c(C(C#N)=Cc2ccc([N+](=O)[O-])s2)nc2ccccc21 | -4 | 10 | /
COc1ccc(S(=O)(=O)NCC2CCCN(C(=O)C3CCOCC3)C2)cc1 (stereo unspecified) | -2 | -1 | -4
CC(=O)Nc1cccc(NC(=O)CSc2nc3c(-c4ccccc4)c(C)nn3c(=O)[nH]2)c1 | 28 | 5 | -4
COc1ccc(N=C(N)N)cc1 | -7 | 5 | /
CSc1nc2c(cnn2Cc2ccccc2)c(=O)[nH]1 | -8 | -5 | /
O=C(Cc1ccc(F)cc1)NCCSc1ncc(-c2ccccc2)[nH]1 | -5 | 9 | -1
CCC(=O)Nc1ccc(O)c(C(=O)N=c2sc3ccccc3n2C)c1 | -11 | -2 | -16
Cc1ccc(CNC(=O)NC(c2ccc3c(c2)OCCCO3)C(C)C)cc1F (stereo unspecified) | -13 | 47* | -9
Cc1csc(-c2cc3ccc(O)c(CN4CCN(CCO)CC4)c3oc2=O)n1 | -3 | 69* | /
CCCCCCCOC(=O)C1C(=N)OC2=C(C(=O)CCC2)C1c1ccco1 (stereo unspecified) | -11 | 4 | -3
O=C(N=Nc1c(O)[nH]c2ccc(Br)cc12)c1ccccc1O | 3 | 11 | -3
COc1cc(C=CC(=O)c2ccc(C#N)cc2)ccc1O | 2 | 3 | 3
COc1cccc(C(=O)N(CC(=O)N(Cc2cccn2Cc2ccc(Br)cc2)C2CCCCC2)CC(C)C)c1 | -2 | -1 | -4
CCN1CC=C2C(C#N)C(=N)C(C#N)(C#N)C(c3cccs3)C2C1 (stereo unspecified) | 0 | 50* | -2
O=C1/C(=C/c2ccco2)Oc2c1ccc(O)c2CN1CCN(CCO)CC1 | -1 | 56 | -9
Cn1c(/C(C#N)=C/c2ccc(N3CCOCC3)o2)nc2ccccc21 | -18 | 126* | /
CC(=O)C1=C(O)C=C2Oc3c(C(C)=O)c(O)c(C)c(O)c3C2(C)C1=O (stereo unspecified) | 78* | 1 | 86*
Cc1cc2nc3c(=O)[nH]c(=O)nc-3n(CC(O)C(O)C(O)CO)c2cc1C (stereo unspecified) | 0 | 173* | /
NC(=O)c1c(SCC(=O)c2ccc(F)cc2)sc2c(O)cc(=O)[nH]c12 | 0 | 1 | -1
SMILES | hcGAS inh | NPYLR7 agonist | mcGAS inh
COCC(=O)N1CCCC(C(=O)NC2CCCC[C@H]2NC(=O)c2ccccc2)C1 (stereo partly specified) | -6 | / | -11
COc1cccc(-n2c(O)c(C=Nc3cc(OC)ccc3OC)c3ccccc3c2=O)c1 | -3 | 52* | -6
Cc1cnc(CN(C)CC(=O)Nc2cccc(F)c2C)[nH]1 | -6 | -1 | /
CCOC(=O)CNC(=O)NCc1nnc(SCc2ccccc2C)n1-c1cc(Cl)ccc1Cl | 1 | -3 | -1
COC(=O)c1nc(Cl)cnc1N | 2 | -1 | /
CCn1nc(C(=O)NC2CCCC(C)C2C)c2ccccc2c1=O (stereo unspecified) | -7 | 6 | -6
COc1cc(C(=O)N2CCC3(CCNC(=O)CC3)CC2)ccn1 | 1 | 1 | /
COc1cc(C=CC(=O)c2ccc3c(c2)OCCO3)cc(Br)c1O | -10 | 145* | -6
O=C(N[C@@H]1CCCCC1NC(=O)C1CCN(C(=O)COc2ccccc2)CC1)c1ccc(F)cc1 (stereo partly specified) | -5 | 0 | -5
Cc1ccc(CN(C)C(C)c2nc(C)no2)c(C)c1 (stereo unspecified) | -19 | -6 | /
Cc1ccc2oc(CN(Cc3cc(F)ccc3F)C(=O)c3ccc(F)c(F)c3)nc2c1 | -3 | 5 | -6
CC1(C(=O)NCc2cccnc2)CCN1C(=O)CCc1ccc(Cl)cc1Cl (stereo unspecified) | -4 | 1 | -6
Cn1nnnc1SCc1cc2c(cc1Br)OCO2 | 66* | 0 | -2
O=C(NN=Cc1ccccc1C(F)(F)F)c1ccco1 | -2 | -2 | -1
CSc1cccc(CN2CCCC(CO)(Cc3ccccc3)C2)c1 (stereo unspecified) | 1 | 8 | /
OC(COCc1ccco1)CN(Cc1ccccc1)CC1CC(c2ccccc2F)=NO1 (stereo unspecified) | -4 | / | -9
Cc1ccc(Cn2nc(-c3ccco3)c3sc(C)nc3c2=O)cc1 | 1 | 2 | -9
CC(C)NC(=O)C(C)N1CCc2onc(-c3ccc(C(F)(F)F)cc3)c2C1 (stereo unspecified) | 5 | 135* | 1
CN(C(=O)Cn1nc(-c2ccco2)oc1=O)c1ccc([N+](=O)[O-])cc1 | -2 | -1 | -6
N#Cc1c(SCc2ccccc2C(F)(F)F)sc2c(O)cc(=O)[nH]c12 | 6 | -1 | 63*
Cc1ccc(C)n1-c1sccc1C(=O)O | 44* | 25 | 86*
O=C(CSc1cn(CC(=O)N2CCCCCC2)c2ccccc12)NC1CCCC1 | -6 | 42* | -6
O=C(O)C1=CC(=C(c2ccc(O)c(C(=O)O)c2)c2ccc(O)c(C(=O)O)c2)C=CC1=O | 80* | -3 | 106*
Cc1nc2nc(-c3cccc(Cl)c3)cc(C(=O)O)c2[nH]1 | -5 | -2 | -2
O=C1c2ccc(-c3nc4ccccc4c(=O)o3)cc2C(=O)N1c1nc2ccccc2s1 | 33 | -8 | 45*
SMILES | hcGAS inh | NPYLR7 agonist | mcGAS inh
COc1ccc(C2=NN(C(=O)CN3CCC4(CC3)OCCO4)C(c3ccccc3OC)C2)cc1 (stereo unspecified) | 78* | 14 | -3
COCCN(CC(=O)N1CCc2sccc2C1COc1ccccc1F)C(=O)c1cccs1 (stereo unspecified) | -3 | -2 | -5
Cc1ccc2[nH]c(C)c(CC(=O)n3ccccc3=NC(C)C)c2c1 | -5 | 1 | /
Cc1ccc(C=C(C#N)S(=O)(=O)c2ccc(Br)cc2)o1 | -6 | 5 | /
CCc1nc(CN(C)C(=O)c2c(C)nn(-c3ccc(F)cc3)c2C)no1 | -5 | -6 | /
CC(=O)[C@@H]1SC(=N)C(C#N)[C@H]1c1cccs1 (stereo partly specified) | 7 | -5 | 2
N#Cc1cccc(C(=O)N2CCN(C(c3ccccc3)c3ccc(Br)cc3)CC2)c1 (stereo unspecified) | -2 | 42* | -8
